# In PubChem BioAssay (NCI):
# “And” between values parts separate entries of the source, which are not always exact repeats. Equal values may be shown once. This is part of a sample that, as a whole, favours compounds with a hit. Of some 83,000 tested, about 20% had one in any assay.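 Percent growth is the endpoint: 0 to 100 indicates growth inhibition (40 means 60% inhibition), 0 means no net growth, and negative values indicate cell death.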 A number with no mark means an inactive call. The source made the active and inactive calls. Rule for the calls: active = growth percent below 10; inactive = the rest.
# System: MDA-MB-468 breast
# Test: NCI-60 one-dose screen, 48 h (100 = growth as untreated, 0 = no growth, -100 = all killed)
# Conditions: 10 µM unless noted
row,SMILES,growth
1,CCCCS(=O)(=O)Cl,104%
2,CC1(C)N=C(N)N=C(N)N1c1cccc(CCCCc2ccc(Cl)c(S(=O)(=O)F)c2)c1,75.8%
3,CCCCCCCCCCCCCCCC[N+](C)(C)Cc1ccccc1,-27.3% (active) and -40.6% (active)
4,CCOCC1(CCc2ccccc2)C(=O)NC(=S)NC1=O,119%
5,O=C=Nc1ccc(Br)cc1,83.1%
6,COc1ccc(OC)c(/C=C/[N+](=O)[O-])c1,-59.3% (active)
7,O=S(=O)(Cl)c1ccccc1 (tested in a mixture with another compound),98.6%
8,O=C(O)c1cccc(CCl)c1,105%
9,CCOP(=O)(NC[C@H]1O[C@](O)(CO)[C@@H](O)[C@@H]1O)OCC,107%
10,CCCCCN(CCCCC)CC(O)c1ccc(C)c(Cl)c1 (centres undefined),99.9%
11,Cc1cc(N=Nc2ccccc2C)ccc1N,64.5%
12,COC(=O)C12C3C4C1C1C2C3C41NC(=O)c1csc([C@@H](C[C@H](C(C)C)N(C)C(=O)[C@@H](NC(=O)[C@H]2CCCCN2C)C2CC2)OC(C)=O)n1 (some centres undefined),29.6%
13,COC(=O)[C@H]1[C@@H](O)[C@@]2(O)c3c(OC)cc(OC)cc3O[C@@]2(c2ccc(OC)cc2)[C@@H]1c1ccccc1,-16.5% (active)
14,N#CC(N)c1ccccc1 (centres undefined),98.9%
15,O=C(c1cccc(O)c1O)c1cn(Cc2ccc(F)cc2)c2cccc(O)c12,27%
16,CC1(CF)NC(=O)NC1=O (centres undefined),113%
17,CCN(CCO)C(Cc1ccccc1)c1ccccc1 (centres undefined),96%
18,CC[CH2][Sn]([Cl])([Cl])[CH2]CC.Oc1ccccc1C=NCCN=Cc1ccccc1O,-59.7% (active) and -33.9% (active)
19,CCOC(=O)c1c(C)n(Cc2ccccc2)c2cc(CN(C)C)c(O)cc12,73.9%
20,COC1CC2c3ccccc3C1C(C)=[N+]2C (centres undefined),96.4%
21,COc1cc(C=C2c3ccccc3C(=O)c3ccccc32)ccc1OCCCCOc1cc2c(cc1OC)C(=O)N1CCCC1C=N2 (centres undefined),-75.4% (active)

row,SMILES,growth
1,CN1CC(=O)N(O)C1(C)c1cccnc1 (centres undefined),94.8%
2,CC(=O)O[C@@H]1[C@@H]2O[C@H]2[C@@](C)(O)C(=O)[C@@H](C)C/C=C/[C@H]2[C@@H]3O[C@]3(C)[C@@H](C)C3[C@H](Cc4ccccc4)NC(=O)[C@@]312 (some centres undefined),56.8%
3,C[C@]12CC[C@H]3[C@@H](C[C@@H]4SC(Nc5ccccc5)=N[C@@]45C/C(=N/O)CC[C@]35C)[C@@H]1CCC2=O,59.9%
4,COc1cc(CNCCc2ccc(Cl)cc2)cc(OC)c1O,43.5%
5,N#C[Se]Cc1cc(-c2ccccc2)n(-c2ccc(S(N)(=O)=O)cc2)n1,-66.1% (active)
6,CCOc1ccc(C(O)CN(C)Cc2ccccc2)cc1Cl (centres undefined),100%
7,O=[N+]([O-])c1c(Cl)cc(Cl)c([N+](=O)[O-])c1Cl,15%
8,COC(=O)[C@@H](C)C[C@H](Cc1ccc(F)cc1)NC(=O)c1csc([C@@H](C[C@H](C(C)C)N(C)C(=O)[C@@H](NC(=O)[C@H]2CCCCN2C)C(C)C)OC(C)=O)n1,21%
9,CC(=O)ONc1ccc([N+](=O)[O-])c(C(F)(F)F)c1,118%
10,OCc1ccc2c(c1)OCO2,97.6%
11,Cc1ccc(P(=O)(O)O)cc1,88.3%
12,C#Cc1ccc2c(c1)C(c1ccccc1)=NCC(=O)N2C,20.8%
13,C[C@]12CCc3sc(Nc4ccc(O)cc4)nc3C1=CC[C@@H]1[C@@H]2CC[C@]2(C)C(=O)CC[C@@H]12,-36.9% (active)
14,C=CC(=O)NC(O)C(Cl)(Cl)Cl (centres undefined),121%
15,C[C@@H]1CCC/C=C/[C@H]2C[C@@H](O)C[C@@H]2[C@@H](O)/C=C/C(=O)O1,-21.4% (active)
16,CC[CH2][Pb]([CH2]CC)([CH2]CC)[O]C(=O)C(F)(F)F,-90.1% (active)
17,C[Se]/C=C1/C(=O)N(c2c(Cl)cccc2Cl)c2ccccc21,-6.67% (active)
18,C/C=C/CC(C)C(O)[C@H](NC(=O)[C@@H]1CCCN1C(=O)C(C)(C)NC(=O)CCCCCCCCC)C(=O)NC(C)(C)C(=O)N[C@@H](CCC(N)=O)C(=O)N[C@H](CCC(N)=O)C(=O)NC(C)(C)C(=O)NC(C)(C)C(=O)N[C@@H](CCC(N)=O)C(=O)N[C@H](CC(C)C)C(=O)N[C@H](CO)CC(C)C (some centres undefined),-75.9% (active) and -84.9% (active)
19,O=C1CCCCC1CN1CCCCC1 (centres undefined),112%
20,COc1cc([C@@H]2c3cc4c(cc3[C@H](OC(C)=O)[C@H]3COC(=O)[C@@H]23)OCO4)cc(OC)c1OC,-40.2% (active)
21,CC(=O)C(N)Cc1ccccc1 (centres undefined),97%

row,SMILES,growth
1,CN1CCN(C(=O)COc2ccc(/C=C3\CC4C5CC=C6CC(Cl)CCC6(C)C5CCC4(C)C3=O)cc2)CC1 (centres undefined),66.6%
2,CNC(=O)Oc1ccccc1,101%
3,CN(C)CC(C(=O)Cc1ccccc1)c1ccccc1 (centres undefined),-29.8% (active)
4,CC/C(=C/c1ccc(OC)cc1OC)[N+](=O)[O-],-6.94% (active)
5,COc1cc([C@@H]2c3cc4c(c(O)c3C[C@H]3COC(=O)[C@@H]32)OCO4)cc(OC)c1OC,5.12% (active)
6,Cc1ccccc1O,103%
7,C=CC12CCN(CC1)C(C(O)c1ccnc3ccc(OC)cc13)C2 (centres undefined),11.6%
8,C[C@]12CCc3sc(-c4cccc(F)c4)nc3C1=CC[C@@H]1[C@@H]2CC[C@]2(C)C(=O)CC[C@@H]12,29.2%
9,O=C1N[C@@H]2[C@@H](O)[C@@H](O)[C@H](O)C[C@H]2c2cc3c(c(O)c21)OCO3,-45.8% (active)
10,COc1c(O)c2c3c(c1OC)-c1ccccc1CC3N(C)CC2 (centres undefined),120%
11,N#CC1c2ccccc2C=CN1C(=O)c1ccc(N(CCCl)CCCl)cc1 (centres undefined),79.7%
12,Cn1c(O)c(N=O)c(=O)n(C)c1=O,112% and 106%
13,O=[N+]([O-])/C=C\c1ccc(Cl)c(Cl)c1,12.4%
14,O=c1c2ccccc2nc(-c2ccccc2Cl)n1-c1nnc(C(F)(F)F)s1,19.7%
15,Cc1cc(N(CCCl)CCCl)ccc1C=Nc1ccc2ccccc2c1,-9.8% (active)
16,S=P(SP(=S)(c1ccccc1)c1ccccc1)(c1ccccc1)c1ccccc1,101%
17,O=[N+]([O-])c1ccc(Br)c([N+](=O)[O-])c1,34%
18,CCCCn1cc(C(=O)/C(C#N)=C/c2cc3ccccc3nc2Cl)c2cc(OC)ccc21,104%
19,CCCCCCCC(=O)OCC/C=C/C1OC1C1OC(=O)/C=C\C=C\c2nc(oc2C)/C=C(/C)CCC2OC2C1OC(=O)NC(C)=O (centres undefined),-51.1% (active)
20,[O-][n+]1ccccc1S,85.2%
21,CC[C@H](C)[C@H](NC(=O)[C@H]1CCCCN1C)C(=O)N(C)[C@H](C[C@@H](O)c1nc(C(=O)N[C@@H](Cc2ccccc2)C[C@H](C)C(=O)O)cs1)C(C)C,70.1%

row,SMILES,growth
1,Nc1ccc(S(=O)(=O)F)cc1,107%
2,CCOC(=O)Nc1cc(Cl)c([N+](=O)[O-])c(NC(=O)OCC)n1,87.2%
3,C[C@@H]1C/C=C\C(=O)O[C@H](/C=C/C#C/C=C/C(C)(C)[C@@H](O)c2cccc(O)c2Br)[C@@H](C)/C=C/[C@H](C)C[C@H](OC(N)=O)C1,33.6%
4,C=CCc1ccc(OC(=O)Cc2ccccc2)c(OC)c1,100%
5,C1CCC([PH+](C2CCCCC2)C2CCCCC2[PH+](C2CCCCC2)C2CCCCC2)CC1.[Au].[CH-]1CCCCC1CC1CCCC[N-]1 (centres undefined),-61.8% (active)
6,C/C(=N/OC(=O)N(C)C)c1cc(Cl)ccc1Cl,102%
7,[Cl][Hg][c]1ccc2ccccc2c1,-83.2% (active)
8,COc1ccc(OC)c(/C=C(/C)[N+](=O)[O-])c1,-40.8% (active)
9,CC(C)CCC[C@@H](C)[C@H]1CC[C@H]2[C@@H]3CC=C4C[C@@H](OC(=O)Cc5ccc(N(CCCl)CCCl)cc5)CC[C@]4(C)[C@H]3CC[C@]12C,107%
10,CCCCN(CCCC)CC(O)c1ccccc1 (centres undefined),116%
11,COC1=CC(=O)O[C@@H](/C=C/c2ccc3c(c2)OCO3)C1,103%
12,COc1ccccc1N1CCN(CCc2c[nH]c3cc4c(cc23)OCO4)CC1,90%
13,Oc1c(Br)cc(Br)cc1Br.[Cu+2],102%
14,C=CCCCN=C=S,33.9%
15,CC1(C)CC2(CC(C)(C)c3cc(O)c(O)cc32)c2cc(O)c(O)cc21,83.1%
16,CC(C)c1cc([N+](=O)[O-])cc([N+](=O)[O-])c1O,96.7%
17,CCN1C(=O)NC(=O)C(C)(N2C(=O)c3c(F)c(F)c(F)c(F)c3C2=O)C1=O (centres undefined),-6.73% (active)
18,CC12CCC3C(CC=C4CC(O)CCC43C)C1C/C(=C\N1CCOCC1)C2=O (centres undefined),106%
19,[Cl][Hg][c]1cc(Br)cc(Br)c1,7.71% (active)
20,COC(=O)[C@@H](C)C[C@H](Cc1ccccc1)NC(=O)c1nc([C@@H](C[C@H](C(C)C)N(C)C(=O)[C@@H](NC(=O)[C@H]2CC(=O)CCN2C)C(C)C)OC(C)=O)sc1C(C)C,7.54% (active)
21,COC(=O)C12CC(NC(=O)c3csc([C@@H](C[C@H](C(C)C)N(C)C(=O)[C@@H](NC(=O)[C@H]4CCCCN4C)C(C)C)OC(C)=O)n3)(C1)C2,42.5%
